Reference: PubChem BioAssay (EPA / NIEHS)
Values joined by “and” are separate entries in the source; they are usually repeats but may differ in a detail not shown here. Equal entries are not always repeated. Some structures have more than one record in an assay (separate samples or runs), and their calls can disagree. Active and inactive are the calls of the source. How the source made its calls: active means hit-call score of the fitted dose curve at least 0.9, where 1 is the maximum; inactive means score below 0.9.

tested on: not listed separately; test: ATG_BRE_CIS: Attagene CIS-FACTORIAL HepG2 Assay for human Bone Morphogenetic Protein (BMP) Response Element (BRE) (AID 2282933); settings: HepG2 BMP response element reporter, Attagene transcription factor profiling; actives raise or lower the signal
Method in brief: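 Endogenous transcription factor activity read in transiently transfected HepG2 cells after 24 h chemical exposure. Bidirectional curve fitting against DMSO; readout is reporter transcript level by RT-PCR with capillary electrophoresis of labelled products.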

| Compound | outcome |
| --- | --- |
| N#Cc1ccc(N(CC(N)=O)CC(F)(F)F)cc1C(F)(F)F | inactive |
| Clc1ccc(Cl)cc1 | inactive |
| Clc1ccc(C(c2ccccc2Cl)C(Cl)(Cl)Cl)cc1 (stereo not given) | inactive |
| c1cc2ccc3cccc4ccc(c1)c2c34 | inactive |

molecular target: Retinoic acid receptor alpha (Homo sapiens) (UniProt P10276); test: ATG_DR5_RAR_CIS: Attagene CIS-FACTORIAL HepG2 Assay for human Retinoic Acid Receptor Alpha (RARE), DR5 submotif (AID 2282934); settings: HepG2 Attagene cis-factorial RARE DR5 reporter, mRNA; actives raise or lower the signal;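 on AC50: reporter responds to endogenous RAR alpha beta and gamma in HepG2 not RARA alone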
Method in brief: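 After 24 h of chemical exposure, transiently transfected HepG2 cells were lysed for total RNA; the DR5-regulated reporter transcript was quantified via RT-PCR and capillary electrophoresis, with activity fitted bidirectionally against DMSO.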

Chain of Retinoic acid receptor alpha (Homo sapiens) (P10276 whole entry, looked up): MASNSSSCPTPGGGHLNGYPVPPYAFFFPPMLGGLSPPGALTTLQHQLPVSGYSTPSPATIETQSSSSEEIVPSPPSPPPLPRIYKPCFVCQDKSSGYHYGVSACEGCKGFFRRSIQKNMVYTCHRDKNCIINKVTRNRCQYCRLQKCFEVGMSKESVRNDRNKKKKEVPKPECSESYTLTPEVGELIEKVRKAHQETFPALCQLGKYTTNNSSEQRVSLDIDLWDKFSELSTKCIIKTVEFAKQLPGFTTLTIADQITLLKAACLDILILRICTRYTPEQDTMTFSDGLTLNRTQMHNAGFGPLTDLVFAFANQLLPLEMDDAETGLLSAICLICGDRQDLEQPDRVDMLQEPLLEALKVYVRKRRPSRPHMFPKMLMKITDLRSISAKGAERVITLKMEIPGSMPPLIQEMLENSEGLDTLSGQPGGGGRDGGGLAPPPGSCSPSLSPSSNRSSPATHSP

| Compound | AC50 | outcome |
| --- | --- | --- |
| C[C@]12CCC(=O)C=C1CC[C@@H]1[C@@H]2CC[C@]2(C)C(=O)CC[C@@H]12 | 36.7 µM (active) and 27.5 µM (active) | inactive |
| O=C(NC(=O)c1cc(F)c(F)cc1Cl)Nc1cc(F)ccc1N1CCC(C(=O)O)CC1 | 4.16 µM (active) | – |
| CC(c1ccc(O)cc1)(c1ccc(O)cc1)c1ccc(O)cc1 | – | inactive |
| ClC1=C(Cl)[C@]2(Cl)[C@@H]3[C@@H](Cl)[C@H]4O[C@H]4[C@@H]3C1(Cl)C2(Cl)Cl | 3.4 µM (active) | – |
| Cc1ccccc1[N+](=O)[O-] | – | inactive |
| ClC1=C(Cl)[C@]2(Cl)[C@@H]3[C@H]4C[C@H]([C@@H]5O[C@H]45)[C@@H]3[C@@]1(Cl)C2(Cl)Cl | 1.14 µM (active) | – |
| Oc1c(Cl)c(Cl)c(Cl)c(Cl)c1Cl | 14.1 µM (active) | inactive |
| CCCCCCCCCc1ccc(O)cc1 | – | inactive |
| O=S(=O)(O)C(F)(F)C(F)(F)C(F)(F)C(F)(F)F | – | inactive |
| Cc1cc(-c2ccc(N)c(C)c2)ccc1N | – | inactive |
| CC#Cc1cc(C)nc(Nc2ccccc2)n1 | – | inactive |
| O=C(O)C(F)(F)C(F)(F)C(F)(F)C(F)(F)C(F)(F)C(F)(F)C(F)(F)C(F)(F)F | – | inactive |
| O=C(O)C(F)(F)C(F)(F)C(F)(F)C(F)(F)C(F)(F)C(F)(F)C(F)(F)C(F)(F)C(F)(F)F | – | inactive |
| CCCCCCCCCC[N+](C)(C)CCCCCCCCCC | – | inactive |
| CCC(=O)O[C@H]1CC[C@H]2[C@@H]3CCC4=CC(=O)CC[C@]4(C)[C@H]3CC[C@]12C | – | inactive |
| COc1ccc(O)c(C(C)(C)C)c1 | – | inactive |
| CC1=C2C[C@H]3[C@@H](CC=C4C[C@@H](O)CC[C@@]43C)[C@@H]2CC[C@]12O[C@@H]1C[C@H](C)CN[C@H]1[C@H]2C | – | inactive |
| O=C(N[C@H]1CN2CCC1CC2)c1cc2ccoc2cn1 | – | inactive |
| NS(=O)(=O)C(F)(F)C(F)(F)C(F)(F)C(F)(F)C(F)(F)C(F)(F)C(F)(F)C(F)(F)F | 40.4 µM (active) and 29.7 µM (active) | inactive |
| ClC(Cl)=C(c1ccc(Cl)cc1)c1ccc(Cl)cc1 | 13.2 µM (active) | inactive |
| C[C@]12CCC(=O)C=C1CC[C@@H]1[C@@H]2CC[C@@]2(C)[C@H]1CC[C@]2(C)O | – | inactive |
| CCCN(CCC)N=O | – | inactive |
| CC(C)(c1ccccc1)c1ccc(O)cc1 | 1.8 µM (active) and 11.7 µM (active) | inactive |
| Cc1cc2c3c(c1)C(c1ccccc1)=N[C@@H](NC(=O)c1ccncc1)C(=O)N3CC2 | – | inactive |
| CC(C)(O)C(=O)Nc1ccc([N+](=O)[O-])c(C(F)(F)F)c1 | – | inactive |
| CCCCCCOC(=O)c1ccccc1C(=O)OCCCCCC | – | inactive |
| N#Cc1ccc(N(CC(N)=O)CC(F)(F)F)cc1C(F)(F)F | 1.56 µM (active) | – |
| Clc1ccc(Cl)cc1 | – | inactive |
| Clc1ccc(C(c2ccccc2Cl)C(Cl)(Cl)Cl)cc1 (stereo not given) | – | inactive |
| c1cc2ccc3cccc4ccc(c1)c2c34 | 7.9 µM (active) | – |

molecular target: Transcription factor E2F1 (Homo sapiens) (UniProt Q01094); test: ATG_E2F_CIS: Attagene CIS-FACTORIAL HepG2 Assay for human E2F Transcription Factor 1 (AID 2282935); settings: HepG2 Attagene cis-reporter, E2F reporter RNA transcripts; actives raise or lower the signal
Method in brief: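 Liver-derived HepG2 cells expressing transfected promoter-driven reporter units received test chemical for 24 hours. Signal gains or losses were fitted bidirectionally against DMSO.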

Chain of Transcription factor E2F1 (Homo sapiens) (Q01094 whole entry, looked up): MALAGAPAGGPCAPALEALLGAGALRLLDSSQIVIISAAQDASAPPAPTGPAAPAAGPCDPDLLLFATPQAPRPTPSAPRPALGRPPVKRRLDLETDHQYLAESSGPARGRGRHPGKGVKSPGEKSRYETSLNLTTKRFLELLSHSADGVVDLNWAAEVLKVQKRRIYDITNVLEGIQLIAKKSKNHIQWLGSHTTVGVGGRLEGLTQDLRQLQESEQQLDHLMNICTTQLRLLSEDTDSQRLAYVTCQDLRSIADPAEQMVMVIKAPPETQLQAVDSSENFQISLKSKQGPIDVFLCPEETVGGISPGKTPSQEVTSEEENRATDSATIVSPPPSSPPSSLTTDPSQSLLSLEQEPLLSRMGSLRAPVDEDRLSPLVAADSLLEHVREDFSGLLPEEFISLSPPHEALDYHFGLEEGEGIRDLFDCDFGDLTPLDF

| Compound | outcome | AC50 |
| --- | --- | --- |
| C[C@]12CCC(=O)C=C1CC[C@@H]1[C@@H]2CC[C@]2(C)C(=O)CC[C@@H]12 | inactive | – |
| O=S(=O)(O)C(F)(F)C(F)(F)C(F)(F)C(F)(F)C(F)(F)C(F)(F)F | inactive | – |
| CCOP(=S)(OCC)SCSC(C)(C)C | inactive | – |
| O=C(NC(=O)c1cc(F)c(F)cc1Cl)Nc1cc(F)ccc1N1CCC(C(=O)O)CC1 | inactive | – |
| CC(c1ccc(O)cc1)(c1ccc(O)cc1)c1ccc(O)cc1 | inactive | – |
| ClC1=C(Cl)[C@]2(Cl)[C@@H]3[C@@H](Cl)[C@H]4O[C@H]4[C@@H]3C1(Cl)C2(Cl)Cl | inactive | – |
| Cc1ccccc1[N+](=O)[O-] | inactive | – |
| ClC1=C(Cl)[C@]2(Cl)[C@@H]3[C@H]4C[C@H]([C@@H]5O[C@H]45)[C@@H]3[C@@]1(Cl)C2(Cl)Cl | inactive | – |
| Oc1c(Cl)c(Cl)c(Cl)c(Cl)c1Cl | inactive | – |
| CCCCCCCCCc1ccc(O)cc1 | inactive | – |
| O=S(=O)(O)C(F)(F)C(F)(F)C(F)(F)C(F)(F)F | inactive | – |
| Cc1cc(-c2ccc(N)c(C)c2)ccc1N | inactive | – |
| CC#Cc1cc(C)nc(Nc2ccccc2)n1 | inactive | – |
| O=C(O)C(F)(F)C(F)(F)C(F)(F)C(F)(F)C(F)(F)C(F)(F)C(F)(F)C(F)(F)F | inactive | 55.4 µM (active) |
| O=C(O)C(F)(F)C(F)(F)C(F)(F)C(F)(F)C(F)(F)C(F)(F)C(F)(F)C(F)(F)C(F)(F)F | inactive | – |
| CCCCCCCCCC[N+](C)(C)CCCCCCCCCC | inactive | – |
| CCC(=O)O[C@H]1CC[C@H]2[C@@H]3CCC4=CC(=O)CC[C@]4(C)[C@H]3CC[C@]12C | inactive | – |

| Compound | outcome | AC50 |
| --- | --- | --- |
| COc1ccc(O)c(C(C)(C)C)c1 | inactive | – |
| CC1=C2C[C@H]3[C@@H](CC=C4C[C@@H](O)CC[C@@]43C)[C@@H]2CC[C@]12O[C@@H]1C[C@H](C)CN[C@H]1[C@H]2C | inactive | – |
| O=C(N[C@H]1CN2CCC1CC2)c1cc2ccoc2cn1 | inactive | – |
| NS(=O)(=O)C(F)(F)C(F)(F)C(F)(F)C(F)(F)C(F)(F)C(F)(F)C(F)(F)C(F)(F)F | inactive | – |
| Oc1ccc(C(c2ccc(O)cc2)(C(F)(F)F)C(F)(F)F)cc1 | inactive | – |
| ClC(Cl)=C(c1ccc(Cl)cc1)c1ccc(Cl)cc1 | inactive | 175 µM (active) |
| C[C@]12CCC(=O)C=C1CC[C@@H]1[C@@H]2CC[C@@]2(C)[C@H]1CC[C@]2(C)O | inactive | – |
| CCCN(CCC)N=O | inactive | – |
| CC(C)(c1ccccc1)c1ccc(O)cc1 | inactive | 56.3 µM (active) |
| Cc1cc2c3c(c1)C(c1ccccc1)=N[C@@H](NC(=O)c1ccncc1)C(=O)N3CC2 | inactive | – |
| CC(C)(O)C(=O)Nc1ccc([N+](=O)[O-])c(C(F)(F)F)c1 | inactive | – |
| CCCCCCOC(=O)c1ccccc1C(=O)OCCCCCC | inactive | – |
| N#Cc1ccc(N(CC(N)=O)CC(F)(F)F)cc1C(F)(F)F | inactive | – |
| Clc1ccc(Cl)cc1 | inactive | – |
| Clc1ccc(C(c2ccccc2Cl)C(Cl)(Cl)Cl)cc1 (stereo not given) | inactive | – |
| c1cc2ccc3cccc4ccc(c1)c2c34 | inactive | – |
